# Screening results deposited in PubChem by several laboratories.
# NR5A2 inv ag – LRH-1 (NR5A2) inverse agonists, primary screen, cell-based, luminescence, HEK293T, StAR-luciferase reporter. LRH-1 transfected, 24 h. inhibition, % at 3.6 µM. hit rate 0.13% among 360,000;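 active = inhibition above the mean inhibition of all tested compounds plus 3 SD, cut at about 73% in these data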;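 note: 0% = DMSO wells and 100% = reporter-only cells lacking LRH-1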
# SRC1 inh – SRC1 coactivator transcriptional activity inhibitors, primary screen, cell-based, luminescence | Nuclear receptor coactivator 1 (Homo sapiens), Q15788 | HEK293 GAL4-SRC1 luciferase reporter | inhibition, % at 3.6 µM | hit rate 0.12% among 360,000;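 active = inhibition above the campaign mean plus 3 SD, with each screening campaign given its own cutoff, cut at about 60% in these data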;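 note: 0% = DMSO treated cells and 100% = gossypol at 36 µM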
# EBV LMP1 NFkB – EBV LMP1-driven NF-kappaB luciferase reporter inhibitors, primary screen, cell-based, luminescence, single point; hit rate 0.69% among 350,000; inhibition, % at 12.5 µM; LMP1-induced NF-kappaB luciferase reporter cells; AID 504558, 2011; in the data active = inhibition above about 41%; inconclusive = no clear call, values can overlap the other calls;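 note: 0% = neutral control wells and 100% = reference inhibitor control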
# SRC2 inh – inhibition of GAL4-SRC2 driven luciferase reporter, primary screen, SRC2 inhibitor project, cell-based, luminescence. inhibition, % at 9 µM. HEK293 GAL4-SRC2 luciferase reporter. hit rate 0.17% among 370,000;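 active = inhibition above the mean inhibition of all tested compounds plus 3 SD, set per campaign, cut at about 52% in these data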;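 note: 0% = DMSO treated cells and 100% = cells given Gossypol at 36 µM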
# Target sequence (Q15596 whole entry, looked up, the tested form may be a part): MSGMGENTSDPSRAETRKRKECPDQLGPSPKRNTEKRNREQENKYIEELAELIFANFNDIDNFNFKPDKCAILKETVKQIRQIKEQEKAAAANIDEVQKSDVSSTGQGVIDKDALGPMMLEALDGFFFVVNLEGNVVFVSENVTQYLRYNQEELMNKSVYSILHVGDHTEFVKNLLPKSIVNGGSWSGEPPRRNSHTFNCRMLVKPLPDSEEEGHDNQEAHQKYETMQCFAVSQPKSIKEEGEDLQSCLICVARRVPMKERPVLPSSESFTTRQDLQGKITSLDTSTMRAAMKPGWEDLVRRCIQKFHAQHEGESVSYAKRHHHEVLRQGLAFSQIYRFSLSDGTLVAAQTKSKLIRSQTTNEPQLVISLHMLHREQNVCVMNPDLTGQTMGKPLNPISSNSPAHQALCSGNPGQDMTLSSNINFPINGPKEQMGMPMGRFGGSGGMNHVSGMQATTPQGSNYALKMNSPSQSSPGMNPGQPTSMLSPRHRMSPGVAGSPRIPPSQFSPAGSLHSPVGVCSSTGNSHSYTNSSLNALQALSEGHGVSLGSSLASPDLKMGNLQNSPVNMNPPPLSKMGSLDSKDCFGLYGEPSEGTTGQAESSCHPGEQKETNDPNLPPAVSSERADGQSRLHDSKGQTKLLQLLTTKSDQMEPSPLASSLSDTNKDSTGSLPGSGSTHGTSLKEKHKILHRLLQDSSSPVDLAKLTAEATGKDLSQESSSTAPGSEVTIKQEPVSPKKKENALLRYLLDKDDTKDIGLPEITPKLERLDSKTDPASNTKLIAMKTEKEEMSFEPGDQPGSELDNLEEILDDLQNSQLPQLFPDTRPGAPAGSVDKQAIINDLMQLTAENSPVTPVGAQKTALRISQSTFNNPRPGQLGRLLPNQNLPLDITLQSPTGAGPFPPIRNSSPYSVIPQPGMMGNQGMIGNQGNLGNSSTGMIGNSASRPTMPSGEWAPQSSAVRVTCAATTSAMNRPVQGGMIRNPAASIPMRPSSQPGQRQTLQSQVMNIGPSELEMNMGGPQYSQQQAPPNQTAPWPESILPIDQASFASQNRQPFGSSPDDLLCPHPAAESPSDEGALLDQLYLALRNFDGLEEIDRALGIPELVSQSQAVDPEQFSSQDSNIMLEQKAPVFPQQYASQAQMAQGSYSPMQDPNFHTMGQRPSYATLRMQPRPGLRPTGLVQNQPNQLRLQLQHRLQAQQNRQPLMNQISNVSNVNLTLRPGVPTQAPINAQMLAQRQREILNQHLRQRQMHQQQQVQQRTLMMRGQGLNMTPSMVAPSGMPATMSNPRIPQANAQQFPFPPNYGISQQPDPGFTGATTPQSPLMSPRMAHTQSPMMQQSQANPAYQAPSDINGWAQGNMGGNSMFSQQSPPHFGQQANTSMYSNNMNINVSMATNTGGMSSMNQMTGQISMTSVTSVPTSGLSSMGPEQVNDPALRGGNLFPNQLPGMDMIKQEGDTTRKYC
# NCOA3 inh – SRC3 coactivator transcriptional activity inhibitors, primary screen, cell-based, luminescence. Nuclear receptor coactivator 3 (Homo sapiens), Q9Y6Q9. HEK293 GAL4-SRC3 luciferase reporter. inhibition, % at 3.6 µM. hit rate 0.17% among 360,000. AID 588352, 2011;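 active = inhibition above a per-campaign cutoff, the mean of all compounds plus 3 SD, cut at about 60% in these data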;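 note: 0% = DMSO-treated cells and 100% = gossypol-treated cells at 36 µM; higher means less SRC3-driven luciferase light from the GAL4 reporter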
# Shn3 3UTR inh – reduction of Shn3 3'UTR firefly luciferase signal, primary screen, Schnurri-3 inhibitor project, cell-based, Clone20 osteoblasts, set 2; hit rate 0.52% among 360,000; AID 588674, 2011; inhibition, % at 12.5 µM; Clone20 osteoblast Shn3 3'UTR firefly luciferase, 24 h;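 active = mean inhibition of at least 75% with every replicate also reaching 75%; inconclusive = mean inhibition at least 75% but some replicate below; inactive = mean inhibition below 75%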;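 note: 0% = median of neutral control wells and 100% = pilot-screen positive control compound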
# Numbers without * were called inactive; ? = inconclusive; . = no result given; ! = not active in a repeat. Hits are enriched below; roughly 1.2% of the tested compounds scored in any of these assays.
SMILES,NR5A2 inv ag,SRC1 inh,EBV LMP1 NFkB,SRC2 inh,NCOA3 inh,Shn3 3UTR inh
O=C(/C(=C/c1ccc(Cl)cc1)c1nc2ccccc2[nH]1)c1ccccc1,-51,-7,86*,5,9,?
NC(=O)c1ncn([C@@H]2O[C@H](C(=O)N[C@H](Cc3c[nH]c4ccccc34)C(=O)N3CCN(CC(=O)N4CCCC4)CC3)[C@@H](O)[C@H]2O)n1,.,.,.,-10,.,.
COc1ccc(C=C2C=C(C(C)(C)C)C(=O)C(C(C)(C)C)=C2)cc1OC,1,15,-7,-10,-7,93*
CCn1c(=O)cc(C(=O)OC)sc1=Nc1ccc(F)c(F)c1,-11,9,84*,2,-17,-14
CC(/C=N\NC(=O)Cn1c(C)nc2ccccc21)=C\c1ccccc1,8,8,30,19,19,85*
C=CCOC(=O)C1=C(C)N=C2SCCC(=O)N2C1c1cccs1 (stereo unspecified),-6,-20,0,-28,-5,92*
COc1cccc(N2CCN(c3ncnc4c3[nH]c3ccc(F)cc34)CC2C)c1 (stereo unspecified),89*,85*,70*,81*,87*,96*
Cn1nnnc1Sc1ncnc2scc(-c3ccc4c(c3)OCO4)c12,4,27,10,37,26,-17
O=C1CSC(c2ccc(F)cc2)N1c1nc2ccccc2s1 (stereo unspecified),-6,-5,62*,9,-5,-2
O=C(COc1cccc(C(F)(F)F)c1)NNC(=O)c1ccc(=O)[nH]c1,12,-24,72*,-25,10,-4
CC1CCN(C2=NC(=O)/C(=C/c3ccccc3F)S2)CC1,29,28,.,54*,44,-19
Cc1cc(CN(C)C(=O)c2cc(COc3ccc4ncccc4c3)on2)on1,22,-5,23,8,17,79
O=C(Nc1nncs1)C1COc2ccccc2O1 (stereo unspecified),-43,-23,-11,-30,-15,-3
CC1=CC2C(C(O)CC3(C)C2CC(C)C32OCOC23COCO3)C2(C)C/C(=C\O)C(=O)C=C12 (stereo unspecified),-11,-20,-1,-48,-21,87*
COC(=O)c1cc(-c2cc(Cl)cc(Cl)c2)c(=O)n2c1CCC2,.,.,.,-13,.,.
CCC(NC(=O)Nn1cnnc1)(C(F)(F)F)C(F)(F)F,13,6,66*,-12,-14,15
O=C(Nc1ccc2c(c1)OCCO2)C1CC1c1ccccc1 (stereo unspecified),-76,-37,-15,-2,-48,-36
COc1cccc(C(=O)n2c(SC)nc3cc4c(cc32)OCCO4)c1,-41,-46,4,-38,-33,-1
COc1cccc(C(=O)N2CCN(c3ccccn3)CC2)c1,5,-6,49*,-14,1,14
C#CCNC(=O)C[C@H]1C[C@@]2(C(=O)OC)C(=C[C@H](C(C)(C)C)O[C@@H]2C)N(CCC2=CCCCC2)C1=O,.,.,.,4,.,.
CC(=O)C(Cc1ccccc1)NC(=O)CCl (stereo unspecified),25,-19,-10,28,7,-46
CC(=O)c1sc(NC(=O)C2COc3ccccc3O2)nc1C (stereo unspecified),-57,-44,49*,26,-37,31
COC(=O)C1=C(C)N(Cc2cccc(C(F)(F)F)c2)C(=NCc2ccc(OC)cc2)NC1c1ccc(F)cc1 (stereo unspecified),.,.,.,0,.,.
O=C(Nc1ccccc1Cl)c1ccccc1,-21,-73,-12,-37,-42,-36
Cc1ccc(CCNC(=O)Cc2ccc(NC3=NC4CS(=O)(=O)CC4S3)cc2)cc1 (stereo unspecified),-1,-1,85*,19,-2,7
SMILES,NR5A2 inv ag,SRC1 inh,EBV LMP1 NFkB,SRC2 inh,NCOA3 inh,Shn3 3UTR inh
COC(=O)c1sc(NC(=O)C2c3ccccc3Oc3ccccc32)c(C(=O)OC)c1C,1,2,15,-15,6,81
COc1ccc(-c2nnc(NC(=O)c3ccc(S(=O)(=O)N4CCCc5ccccc54)cc3)o2)cc1,-9,4,49*,.,5,40
O=[N+]([O-])c1ccc(O)c(/C=N/Nc2ccccn2)c1,39,27,47*,20,49,75
COc1ccc(C2NC3=C(CCC3)C3(C#N)C(OC)(OC)N=C(N)C23C#N)cc1 (stereo unspecified),21,28,62*,.,33,51
CN(C)CCCN1c2ccccc2Sc2ccc(Cl)cc21,-12,4,49*!,-3,8,-11
CN(C)C1CCN(Cc2cc(COCc3ccccc3)c3cccnc3c2O)C1 (stereo unspecified),13,11,29,.,16,88*
CC(=O)C1(C(=O)NCc2ccccc2)CC(c2ccccc2C(F)(F)F)=NO1 (stereo unspecified),.,.,.,1,.,.
Cc1nc2c(C)c(C)c(C)c(C)c2nc1C,3,-59,.,4,-11,12
COc1ccc(S(=O)(=O)N(C)C[C@H]2Oc3c(NC(=O)CCC(F)(F)F)cccc3C(=O)N([C@H](C)CO)C[C@@H]2C)cc1,-11,-2,56*,10,11,1
COc1ccc(Cc2nnc(N/N=C/c3ccc(O)cc3)[nH]c2=O)cc1OC,6,22,61*,53*,69*,88*
CC(=O)N1CCc2cc(S(=O)(=O)NC3CCN(C(=O)OCc4ccccc4)CC3)ccc21,.,.,.,18,.,.
COc1ccc(-c2noc(CCCC(=O)O)n2)cc1,51,31,-4,77*,46,51
COc1ccccc1/C=N/NC(=O)C(=O)Nc1ccccc1OC(F)(F)C(F)F,12,1,-4,16,19,-1
CC(C)C[C@@H]1COc2cc(Br)ccc2S(=O)(=O)N1Cc1cn(Cc2ccccc2)nn1,.,.,.,14,.,.
COP(=O)(OC)c1ccc(NCc2cc(O)ccc2O)cc1,-46,4,-2,9,-17,-6
Cc1ccc(-c2nc(NC(=O)c3nn(C)cc3[N+](=O)[O-])sc2C)cc1,44,-18,-15,52*,4,93*
COc1ccc(OC)c(N/C(C)=C/C(=O)c2ccccc2)c1,1,-71,-43,-26,-30,-51
Nc1ccccc1NC(=O)c1ccccc1,-7,-13,44*,-15,-54,-69
COc1cc(OC)cc(C(=O)NCCN2C(=O)C3C4C=CC(C4)C3C2=O)c1 (stereo unspecified),.,.,.,-6,.,.
COc1ccc(OC)c(NC(=O)CSc2ncnc3c2cnn3-c2ccccc2Cl)c1,3,22,26,.,24,89*
O=C(OCc1cn(Cc2ccc(F)cc2F)nn1)N1CCCC1,.,.,.,15,.,.
Cc1ccc(NC(=O)Cc2nnc(SCC(=O)NC3CCCC3)n2C)cc1C,-3,-7,45*,-8,-6,11
